In PubChem BioAssay (Tox21) one finds Potency, max activation and PLD induction data, which are given here for 22 compounds.

A short description of test [1]: qHTS assay to identify aromatase inhibitors - cell viability counter screen (AID 743084).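 Note: cells stimulated with testosterone during compound exposure; nearly all actives have a fitted effect of over 55% in size.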 Note: potency is the fitted concentration of half-maximal effect.
Test [2] addresses Aryl hydrocarbon receptor (Homo sapiens) (UniProt P35869). In words: qHTS assay to identify small molecule that activate the aryl hydrocarbon receptor (AhR) signaling pathway (AID 743085).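 Note: HG2L7.5c1 human HepG2 liver cells with stably integrated DRE-driven firefly reporter; series mostly up to about 70 µM; nearly all actives have a fitted effect of over 15% in size.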 The gist of the method:
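Cell line HG2L7.5c1 (human hepatoma, 20× DRE-luc). Plated, 5 h 37C, compound/DMSO added, 24 h 37C. CellTiter-Fluor 30 min 37C → fluorescence; then ONE-Glo 30 min RT → luminescence.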

A short description of test [3]: qHTS assay to identify small molecule that activate the aryl hydrocarbon receptor (AhR) signaling pathway - cell viability counter screen (AID 743086). Note: nearly all actives have a fitted effect of over 45% in size. Note: potency is the fitted concentration of half-maximal effect. The gist of the method:
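HepG2-AhR-luc (HG2L7.5c1) cells, 4000/well, treated 24 h at 37 C with compound; viability measured as CellTiter-Fluor fluorescence after 30 min in the same wells as the luciferase read.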
(In general: Quantitative high-throughput screening tests each substance at several concentrations.)

The nature of test [4]: qHTS assay to identify small molecule phospholipidosis (PLD) inducers (AID 1259344; active = well fitted curve in the direction sought with a large enough effect; an effect the other way counts as inactive or inconclusive). The gist of the method: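 Image-based: LipidTOX Red pit count/intensity per well and per cell; HepG2, 24 h compound at 37 C, PFA fixation, Hoechst counterstain.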
For test [5], the target named is Nuclear receptor subfamily 1 group I member 2 (Rattus norvegicus) (UniProt Q9R1A7). Nature of the test: Rat pregnane X receptor (rPXR) activation by small molecules, qHTS assay (AID 1346983). Note: nearly all actives have a fitted effect of over 20% in size. The following applies: rPXR luciferase reporter cells, One-Glo luminescence, 24 h; max activation: stronger effect = higher value. The gist of the method:
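Cell-based rPXR activation assay: rPXR cells, 2,000 per well, rested 5hr at 37 C, then exposed to compounds in DMSO for 24 hr at 37 C. Luciferase activity read by One-Glo luminescence after 30 min at room temperature.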

For test [6], the target named is Nuclear receptor subfamily 1 group I member 2 (Homo sapiens) (UniProt O75469). In words: CYP3A4 induction through human pregnane X receptor (PXR) by small molecules, qHTS assay (AID 1346984). Note: nearly all actives have a fitted effect of over 40% in size. Note: potency is the fitted concentration of half-maximal effect. The gist of the method:
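Quantitative HTS in DPX-2 cells, i.e. HepG2 transfected with PXR response element and CYP3A4-promoter luciferase. Compounds in DMSO incubated 24hr at 37C; then P450-Glo CYP3A4 substrate, 3uM final, 3hr; One-Glo luminescence.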

Test [7] has the same target. In words: Human pregnane X receptor (PXR) activation by small molecules, qHTS assay (AID 1346985). Note: nearly all actives have a fitted effect of over 40% in size. Note: potency is the fitted concentration of half-maximal effect. Summed up:
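DPX-2 cells (HepG2 co-transfected with a PXR response element and a CYP3A4-promoter luciferase construct) were seeded at 2,000 per well, rested 5 hr at 37C, then exposed to DMSO-dissolved compounds for 24 hr. Activation was read as luciferase luminescence.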

Test [8] addresses Peroxisome proliferator-activated receptor gamma (Homo sapiens) (UniProt P37231). Nature of the test: qHTS assay to identify small molecule agonists of the peroxisome proliferator-activated receptor gamma (PPARg) signaling pathway (AID 743094; active = well fitted activation curve with a large enough effect in the signal ratio in the repeat runs, not every such curve was filed as active; the % refers to the signal ratio). The gist of the method: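 Cells from the PPARg UAS-bla HEK293H line are plated and incubated 5 h at 37C. Compounds in DMSO are pinned in and left 17 h at 37C. LiveBLAzer B/G substrate is then added for 1 h at room temperature before fluorescence is measured.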

Records with an inconclusive call do not appear. Values without a mark were called inactive. Calls of active or inactive are those of the source. Unless noted, calls come from the whole dose curve; as a rule, active = well fitted curve in the direction sought with a large enough effect in the repeat runs; inconclusive = weak or mixed curves; inactive = no such curve, though single readings can be large; an effect the other way counts as inactive or inconclusive.
% is set by controls: 0 for no effect and ±100 for the full control effect.

Chain of Peroxisome proliferator-activated receptor gamma (Homo sapiens) (P37231 whole entry, looked up): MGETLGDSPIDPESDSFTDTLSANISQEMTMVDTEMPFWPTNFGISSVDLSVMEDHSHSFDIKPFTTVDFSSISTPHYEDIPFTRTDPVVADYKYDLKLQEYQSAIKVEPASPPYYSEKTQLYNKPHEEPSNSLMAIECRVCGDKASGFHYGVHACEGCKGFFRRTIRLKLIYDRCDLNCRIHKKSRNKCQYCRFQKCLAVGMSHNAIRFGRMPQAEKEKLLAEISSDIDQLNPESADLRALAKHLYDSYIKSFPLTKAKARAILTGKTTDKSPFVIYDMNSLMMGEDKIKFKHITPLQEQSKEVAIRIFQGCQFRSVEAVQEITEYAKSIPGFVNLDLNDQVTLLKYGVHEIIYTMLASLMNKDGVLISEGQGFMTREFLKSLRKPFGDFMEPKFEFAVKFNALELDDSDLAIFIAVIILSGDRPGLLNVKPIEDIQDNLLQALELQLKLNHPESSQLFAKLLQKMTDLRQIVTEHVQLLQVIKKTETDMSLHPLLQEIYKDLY
Chain of Nuclear receptor subfamily 1 group I member 2 (Rattus norvegicus) (Q9R1A7 whole entry, looked up): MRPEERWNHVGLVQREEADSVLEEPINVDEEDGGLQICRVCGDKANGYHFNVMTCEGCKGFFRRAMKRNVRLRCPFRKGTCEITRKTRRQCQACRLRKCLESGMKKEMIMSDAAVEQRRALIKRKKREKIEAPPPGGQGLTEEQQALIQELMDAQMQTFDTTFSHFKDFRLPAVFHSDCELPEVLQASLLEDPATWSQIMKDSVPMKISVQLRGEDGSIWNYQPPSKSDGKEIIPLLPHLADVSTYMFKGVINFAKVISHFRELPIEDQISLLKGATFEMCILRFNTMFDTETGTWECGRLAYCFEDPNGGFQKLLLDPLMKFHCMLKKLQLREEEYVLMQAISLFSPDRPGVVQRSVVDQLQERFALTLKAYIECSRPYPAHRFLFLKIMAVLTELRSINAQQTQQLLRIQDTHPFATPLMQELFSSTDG
Chain of Aryl hydrocarbon receptor (Homo sapiens) (P35869 whole entry, looked up): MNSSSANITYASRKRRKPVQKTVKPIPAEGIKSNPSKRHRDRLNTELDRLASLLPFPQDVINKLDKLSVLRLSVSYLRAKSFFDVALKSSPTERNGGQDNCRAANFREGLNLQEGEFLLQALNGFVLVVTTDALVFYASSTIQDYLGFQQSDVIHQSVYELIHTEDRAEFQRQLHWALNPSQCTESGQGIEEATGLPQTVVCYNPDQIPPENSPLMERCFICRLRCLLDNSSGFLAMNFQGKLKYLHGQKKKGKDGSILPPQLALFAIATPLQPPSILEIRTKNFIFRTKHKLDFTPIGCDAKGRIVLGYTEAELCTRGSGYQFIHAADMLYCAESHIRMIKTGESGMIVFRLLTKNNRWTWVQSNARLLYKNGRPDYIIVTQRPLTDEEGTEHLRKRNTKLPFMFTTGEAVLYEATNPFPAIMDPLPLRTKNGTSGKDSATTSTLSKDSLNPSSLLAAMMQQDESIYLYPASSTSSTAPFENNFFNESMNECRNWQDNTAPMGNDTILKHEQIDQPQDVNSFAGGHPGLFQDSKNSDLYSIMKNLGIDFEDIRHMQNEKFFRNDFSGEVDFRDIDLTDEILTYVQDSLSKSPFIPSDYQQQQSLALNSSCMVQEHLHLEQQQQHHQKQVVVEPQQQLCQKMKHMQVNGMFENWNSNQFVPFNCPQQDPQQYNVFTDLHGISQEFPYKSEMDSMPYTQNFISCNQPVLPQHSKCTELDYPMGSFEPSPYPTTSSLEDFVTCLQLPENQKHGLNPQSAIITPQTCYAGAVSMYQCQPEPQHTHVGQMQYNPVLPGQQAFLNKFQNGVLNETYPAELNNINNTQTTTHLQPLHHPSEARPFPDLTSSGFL

In the case of `CCCCC[C@H](O)/C=C/[C@H]1[C@H](O)CC(=O)[C@@H]1CCCCCCC(=O)O`, the Potency result in test [1], in test [2], in test [3], in test [4], in test [6] and in test [7] was “inactive” each time. In test [5], the max activation is -0.783%.

`CC1(C)S[C@@H]2[C@H](NC(=O)C3(N)CCCCC3)C(=O)N2[C@H]1C(=O)O`: the Potency entry in test [1], in test [2], in test [3], in test [4], in test [6] and in test [7] was “inactive” each time. In test [5], the max activation was -4.4%.

In the case of `CCOC(=O)C1=C(COCCN)NC(C)=C(C(=O)OC)C1c1ccccc1Cl` (centres undefined), the Potency result in test [1], in test [2] and in test [4] was “inactive” each time. For the same compound, the Potency in test [3] is 23.7 µM (active); in test [6], 8.91 µM (active); in test [7] it was 8.91 µM (active). The max activation in test [5] was 3.61%.

On to `CC[C@]1(O)CC2CN(CCc3c([nH]c4ccccc34)[C@@](C(=O)OC)(c3cc4c(cc3OC)N(C)[C@H]3[C@@](O)(C(N)=O)[C@H](O)[C@]5(CC)C=CCN6CC[C@]43[C@@H]65)C2)C1` (some centres undefined), for which the Potency entry in test [4] was “inactive”.

For `CC(C)=CCC/C(C)=C/C=C/C(C)=C/C=C/C(C)=C/C=C/C=C(C)/C=C/C=C(C)/C=C/C=C(\C)CCC=C(C)C`, the Potency entry in test [1], in test [2], in test [3], in test [4], in test [6] and in test [7] was “inactive” each time. In addition, in test [5], the max activation was 2.83%.

Take `CC(=O)Nc1c(I)c(C(=O)N[C@H]2C(O)O[C@H](CO)[C@@H](O)[C@@H]2O)c(I)c(N(C)C(C)=O)c1I` (some centres undefined): the Potency entry in test [1], in test [2], in test [3], in test [8], in test [4] and in test [6] was “inactive” in each case. In addition, in test [7], the Potency result was “inactive”. Also, the max activation in test [5] is -3.77%.

In the case of `OC[C@H]1OC([S-])[C@H](O)[C@@H](O)[C@@H]1O.[Au+]` (some centres undefined), the Potency entry in test [1], in test [2], in test [3], in test [4], in test [6] and in test [7] was “inactive” each time. In test [5], the max activation was -6.36%.

As for `CO[C@H]1C[C@H](O[C@@H]2/C(C)=C/C[C@@H]3C[C@@H](C[C@]4(CC[C@H](C)[C@@H](C5CCCCC5)O4)O3)OC(=O)[C@@H]3C=C(C)/C(=N/O)[C@H]4OC/C(=C\C=C\[C@@H]2C)[C@]43O)O[C@@H](C)[C@@H]1O`, the Potency entry in test [1], in test [2], in test [3], in test [4], in test [6] and in test [7] was “inactive” in each case. For the same compound, in test [5], the max activation is -0.144%.

In the case of `C[C@]12CC[C@@H]3c4ccc(OS(=O)(=O)O)cc4CC[C@H]3[C@@H]1CCC2=O`, the PLD induction in test [4] was 0.241% [at 7.66 µM].

Turning to `CC1=C[C@H](O)CC(C)(C)[C@H]1/C=C/C(C)=C/C=C/C(C)=C/C=C/C=C(C)/C=C/C=C(C)/C=C/C1=C(C)C[C@@H](O)CC1(C)C`, the Potency result in test [1], in test [2], in test [3], in test [4], in test [6] and in test [7] was “inactive” throughout. Moreover, the max activation in test [5] was 0.35%.

Take `NC(=O)OCC(O)COc1ccc(Cl)cc1` (centres undefined): the Potency entry in test [1], in test [2], in test [3], in test [8], in test [4] and in test [6] was “inactive” in each case. For the same compound, the Potency result in test [7] is “inactive”. Also, the max activation in test [5] is 0.928%.

For `CCCCC[C@H](O)/C=C/[C@@H]1[C@H]2C/C(=C/CCCC(=O)O)O[C@H]2C[C@H]1O`, the Potency result in test [1], in test [2], in test [3], in test [8], in test [4] and in test [6] was “inactive” each time. Further, the Potency result in test [7] is “inactive”. The max activation in test [5] is -0.736%.

Consider `C=C(NC(=O)C(=C)NC(=O)c1csc(C2=N[C@@H]3c4csc(n4)[C@H]4NC(=O)c5csc(n5)[C@H]([C@](C)(O)[C@@H](C)O)NC(=O)[C@H]5CSC(=N5)C(=CC)NC(=O)C([C@@H](C)O)NC(=O)c5csc(n5)[C@]3(CC2)NC(=O)[C@H](C)NC(=O)C(=C)NC(=O)[C@H](C)NC(=O)C([C@@H](C)CC)NC2C=Cc3c([C@H](C)O)cc(nc3C2O)C(=O)O[C@@H]4C)n1)C(N)=O` (some centres undefined), for which the Potency in test [1] was 11.4 µM (active). Further, the Potency result in test [2], in test [3], in test [4], in test [6] and in test [7] was “inactive” each time. For the same compound, the max activation in test [5] was -3.21%.

With `CC(=O)Nc1c(I)c(C(=O)O)c(I)c(N(C)C(C)=O)c1I`, the Potency entry in test [1], in test [2], in test [3], in test [8], in test [4] and in test [6] was “inactive” each time. Further, the Potency result in test [7] is “inactive”. The max activation in test [5] was -0.923%.

Turning to `C[C@]12CC[C@@H]3c4ccc(OC(=O)c5ccccc5)cc4CC[C@H]3[C@@H]1CC[C@@H]2O`, the Potency result in test [1], in test [2], in test [3], in test [8], in test [4] and in test [6] was “inactive” in each case. Further, in test [7], the Potency entry is “inactive”. Further, the max activation in test [5] was -1.5%.

For the compound `C[C@@H](O)[C@H]1C(=O)N2C(C(=O)[O-])=C(SC3Cn4cnc[n+]4C3)[C@H](C)[C@H]12` (some centres undefined), the Potency result in test [1], in test [2], in test [3], in test [8], in test [4] and in test [6] was “inactive” each time. In addition, in test [7], the Potency result was “inactive”. The max activation in test [5] was 0.401%.

`CC(O)[C@@H]1NC(=O)[C@H](Cc2ccccc2)NC(=O)[C@H](C(C)O)NC(=O)[C@H](CCCCN)NC(=O)[C@H](Cc2c[nH]c3ccccc23)NC(=O)[C@H](Cc2ccccc2)NC(=O)[C@H](Cc2ccccc2)NC(=O)[C@H](CC(N)=O)NC(=O)[C@H](CCCCN)NC(=O)[C@@H](NC(=O)CNC(=O)[C@H](C)N)CSSC[C@@H](C(=O)O)NC(=O)[C@H](CO)NC1=O` (some centres undefined): the Potency result in test [1], in test [2], in test [3], in test [8], in test [4] and in test [6] was “inactive” in each case. Besides, the Potency entry in test [7] was “inactive”. Further, the max activation in test [5] was -3.53%.

In the case of `COc1ccc(/C=C/C(=O)OCCC(C)C)cc1`, the Potency result in test [1], in test [2], in test [3], in test [8], in test [4] and in test [6] was “inactive” each time. In addition, in test [7], the Potency result is “inactive”. The max activation in test [5] is 9.31%.

For the compound `CO/N=C(\C(=O)N[C@@H]1C(=O)N2C(C(=O)O)=CCS[C@H]12)c1csc(N)n1`, the Potency result in test [1], in test [2], in test [3], in test [8], in test [4] and in test [6] was “inactive” each time. In addition, the Potency entry in test [7] was “inactive”. Further, in test [5], the max activation is -4.38%.

With `Oc1cc(O)cc(O)c1`, the Potency result in test [1], in test [2], in test [3], in test [8], in test [4] and in test [6] was “inactive” each time. Further, the Potency result in test [7] is “inactive”. The max activation in test [5] is -1.47%.

Consider `Nc1nc2[nH]cc(CCc3ccc(C(=O)N[C@@H](CCC(=O)O)C(=O)O)cc3)c2c(=O)[nH]1`, for which the Potency entry in test [1], in test [2], in test [3], in test [8], in test [4] and in test [6] was “inactive” in each case. Also, the Potency entry in test [7] was “inactive”. The max activation in test [5] was -1.09%.

Consider `CCCCCCCCCCCCCCCCCC[N+](C)(C)CCC[Si](OC)(OC)OC`, for which the Potency entry in test [1], in test [2], in test [3], in test [8], in test [4] and in test [6] was “inactive” each time. Also, the Potency result in test [7] was “inactive”. The max activation in test [5] is 6.33%.
